About 79,000 compounds went through this panel and 15% of them were active in at least one assay; those are over-represented in the sample as a whole. The source made the active and inactive calls. Rule as the data show it: active = growth inhibition above about 70%; inactive = the rest.
Assays:
[1] = NCI Yeast Anticancer Drug Screen. Data for the rad50 strain (AID 155);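 also: 0% = growth of vehicle-only cultures of the same strain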; settings: S. cerevisiae rad50 strain growth inhibition, active compounds read high
Method in brief: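 A DNA repair-deficient yeast mutant serves as the test organism; compound-induced growth inhibition is calculated against vehicle-treated cells.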

[2] = NCI Yeast Anticancer Drug Screen. Data for the mec2-1 strain (AID 157); settings: S. cerevisiae mec2-1 strain, active compounds read high
Method in brief: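 Mutant yeast (mec2-1) grown with compound; growth inhibition relative to vehicle control reported.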

[3] = NCI Yeast Anticancer Drug Screen. Data for the sgs1 mgt1 strain (AID 161);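 also: 0% = growth of cultures given vehicle only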; settings: S. cerevisiae sgs1 mgt1 strain, active compounds read high
Method in brief: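 Compounds are added to genetically altered yeast, and growth is compared with cultures given vehicle alone to give percent inhibition.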

[4] = NCI Yeast Anticancer Drug Screen. Data for the cln2 rad14 strain (AID 165);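 also: 0% = growth equal to vehicle treated cultures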; settings: S. cerevisiae cln2 rad14 strain, active compounds read high
Method in brief: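 Readout is yeast growth inhibition versus vehicle-treated controls, using a strain with cln2 and rad14 alterations exposed to compound.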

[5] = NCI Yeast Anticancer Drug Screen. Data for the bub3 strain (AID 167); settings: S. cerevisiae bub3 mutant strain, active compounds read high
Method in brief: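 Inhibition values come from growth of compound-treated mutant yeast normalised to vehicle-treated controls.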

[6] = NCI Yeast Anticancer Drug Screen. Data for the mlh1 rad18 strain (AID 175); settings: S. cerevisiae mlh1 rad18 strain growth inhibition, active compounds read high
Method in brief: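 Genetically defined yeast (DNA repair-deficient) exposed to compounds; growth inhibition determined relative to vehicle.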

[7] = at 5.0 µM (retest, dose inferred, filed as 0.5)
[8] = at 50.0 µM (retest, dose inferred, filed as 5.0)

Measured: growth inhibition

C[N+](C)(CCO)Cc1ccccc1
active: [5]; at 50.0 µM 74.2%
inactive: [1]; [7] -4% | [1]; [8] 10% | [1]; at 50.0 µM -19.4% | [2]; [7] 1% | [2]; [8] 0% | [2]; at 50.0 µM 1.6% | [3]; [7] -5% | [3]; [8] -37% | [3]; at 50.0 µM 11.2% | [4]; [7] -1% | [4]; [8] 2% | [4]; at 50.0 µM -30.6% | [5]; [7] 8% | [5]; [8] 39% | [6]; [7] -4% | [6]; [8] 6% | [6]; at 50.0 µM 34%

CN[C@@H](Cc1cccc2ccccc12)C(=O)N[C@@H](CC(C)C)B(O)O
inactive: [1]; [7] 34% | [1]; [8] 51% | [1]; at 50.0 µM 27.1% | [2]; [7] 37% | [2]; [8] 40% | [2]; at 50.0 µM 12.1% | [3]; [7] 16% | [3]; [8] 18% | [3]; at 50.0 µM 3.85% | [4]; [7] 53% | [4]; [8] 54% | [4]; at 50.0 µM 59.4% | [5]; [7] 25% | [5]; [8] 16% | [5]; at 50.0 µM 36.5% | [6]; [7] 33% | [6]; [8] 60% | [6]; at 50.0 µM 16.4%

CC1(C)C(=O)N(CCCCCCN2C(=O)C(C)(C)c3ccccc32)c2ccccc21
active: [1]; at 50.0 µM 79.5% | [2]; at 50.0 µM 78% | [3]; at 50.0 µM 81.5% | [4]; at 50.0 µM 83.5% | [5]; at 50.0 µM 73.2% | [6]; at 50.0 µM 78.5%
inactive: [1]; [7] 20% | [1]; [8] 20% | [2]; [7] 4% | [2]; [8] 4% | [3]; [7] 5% | [3]; [8] 5% | [4]; [7] -11% | [4]; [8] -11% | [5]; [7] 12% | [5]; [8] 12% | [6]; [7] 3% | [6]; [8] 3%

COc1c2c(cc3c1c(=O)c1ccccc1n3C)OCO2
inactive: [1]; [7] -12% | [1]; [8] 26% | [1]; at 50.0 µM 61.5% | [2]; [7] -4% | [2]; [8] 1% | [2]; at 50.0 µM 33.9% | [3]; [7] -5% | [3]; [8] 14% | [3]; at 50.0 µM 40.5% | [4]; [7] 18% | [4]; [8] 5% | [4]; at 50.0 µM -45.8% | [5]; [7] 2% | [5]; [8] 0% | [5]; at 50.0 µM 25.4% | [6]; [7] -29% | [6]; [8] 22% | [6]; at 50.0 µM 62.8%

ICCCCCCCCCC[n+]1ccc2ccccc2c1
inactive: [1]; [7] 32% | [3]; [7] 52% | [4]; [7] 42% | [6]; [7] 28%
active: [1]; [8] 98% | [1]; at 50.0 µM 88.9% | [2]; [7] 89% | [2]; [8] 99% | [2]; at 50.0 µM 89.8% | [3]; [8] 99% | [3]; at 50.0 µM 89.3% | [4]; [8] 99% | [4]; at 50.0 µM 85.4% | [5]; [7] 78% | [5]; [8] 99% | [5]; at 50.0 µM 92.7% | [6]; [8] 96% | [6]; at 50.0 µM 90.5%

CC(C)(N)COB(c1ccccc1)c1ccccc1
active: [1]; [8] 99% | [1]; at 50.0 µM 99.7% | [2]; [8] 99% | [2]; at 50.0 µM 99.8% | [3]; [8] 99% | [3]; at 50.0 µM 99.8% | [4]; [8] 99% | [4]; at 50.0 µM 99.5% | [5]; [8] 98% | [5]; at 50.0 µM 99.8% | [6]; [8] 99% | [6]; at 50.0 µM 99.5%
inactive: [1]; [7] 10% | [2]; [7] -5% | [3]; [7] -1% | [4]; [7] 0% | [5]; [7] -4% | [6]; [7] -7%

CN(C)CCOc1cc2c(c3ccccc13)-c1ccccc1C2O (stereo not given)
active: [1]; [8] 96% | [1]; at 50.0 µM 98.3% | [6]; [8] 83% | [6]; at 50.0 µM 72.8%
inactive: [1]; [7] 30% | [2]; [7] 0% | [2]; [8] 45% | [2]; at 50.0 µM 26.8% | [3]; [7] 9% | [3]; [8] 69% | [3]; at 50.0 µM 67.8% | [4]; [7] 1% | [4]; [8] 31% | [4]; at 50.0 µM 38.1% | [5]; [7] 2% | [5]; [8] 34% | [5]; at 50.0 µM 34.5% | [6]; [7] 7%

O=C1/C(=C/c2ccc(F)cc2)CNC/C1=C\c1ccc(F)cc1
inactive: [1]; [7] 12% | [1]; [8] 44% | [2]; [7] 5% | [2]; [8] 36% | [3]; [7] -2% | [3]; [8] 31% | [4]; [7] 35% | [4]; [8] 43% | [5]; [7] -11% | [5]; [8] 37% | [6]; [7] 16% | [6]; [8] 53%
active: [1]; at 50.0 µM 79.2% | [2]; at 50.0 µM 84.8% | [3]; at 50.0 µM 79.2% | [4]; at 50.0 µM 70.6% | [5]; at 50.0 µM 79.8% | [6]; at 50.0 µM 85.5%

CC1C(CCC(=O)O)OC2CC3C4CCC5CC(O)CCC5(C)C4CCC3(C)C21 (stereo not given)
inactive: [1]; [7] 4% | [1]; [8] 56% | [2]; [7] 7% | [3]; [7] 22% | [4]; [7] 8% | [5]; [7] 4% | [5]; [8] 66% | [6]; [7] 16%
active: [1]; at 50.0 µM 82.3% | [2]; [8] 96% | [2]; at 50.0 µM 90% | [3]; [8] 89% | [3]; at 50.0 µM 95.5% | [4]; [8] 90% | [4]; at 50.0 µM 93.7% | [5]; at 50.0 µM 86.4% | [6]; [8] 91% | [6]; at 50.0 µM 85.3%

CCCCCN(CCCCC)CCNc1ccc(C)c2sc3ccccc3c(=O)c12
active: [1]; [8] 96% | [1]; at 50.0 µM 98.6% | [2]; [8] 97% | [2]; at 50.0 µM 97.3% | [3]; [8] 97% | [3]; at 50.0 µM 98.2% | [4]; [8] 93% | [4]; at 50.0 µM 95.7% | [5]; [8] 97% | [5]; at 50.0 µM 96.8% | [6]; [8] 97% | [6]; at 50.0 µM 97%
inactive: [1]; [7] 2% | [2]; [7] 7% | [3]; [7] 17% | [4]; [7] 5% | [5]; [7] 7% | [6]; [7] 9%
